# Measurements: PubChem BioAssay AID588549 (Broad Institute, 2011)
# Out of some 360,000 compounds screened, about 780 (0.22%) were called active. The full list was thinned out, with actives kept by preference. A number with no mark means an inactive call. Cut-off read from the data, not from the text of the source: active = inhibition above about 8.5% (passing the limit was not always enough); inconclusive = no clear call, values can overlap the other calls.
# Tested on: Mycobacterium tuberculosis FadD28 fatty-acid-AMP ligase
# Assay: inhibitors of FadD28 bisubstrate probe binding, primary screen, biochemical, fluorescence polarization, single point (AID 588549)
# Conditions: at 12.5 µM, hits give high values
row,Structure (SMILES),inhibition
1,Cc1ccc(-c2csc(NCCc3nc4cc(Cl)c(Cl)cc4n3CCOCCO)n2)cc1,-0.743%
2,O=C(CSc1n[nH]c(=O)n1-c1ccccc1)Nc1ccccc1C(F)(F)F,-1.05%
3,CCOc1ccc(CN(C)C(=O)c2ccc(=O)[nH]c2)cc1,-0.407%
4,COc1ccc(S(=O)(=O)NC(=O)C2(C)CCN2C(=O)COc2ccc(Cl)cc2)cc1 (stereo not drawn),-5.43%
5,COc1ccc(C(=O)NCC2CCCO2)cc1S(=O)(=O)NCc1ccc(Cl)cc1 (stereo not drawn),-1.14%
6,COc1cc(O)c2c(=O)c3c(O)c(O)ccc3oc2c1OC,-0.783%
7,COc1ccc(/C=C/CN2CCCC(C(=O)c3cc(F)ccc3F)C2)cc1 (stereo not drawn),-1.96%
8,O=C(Cn1c2[n+](c3ccc(C(F)(F)F)cc31)CCCCC2)Nc1c(F)cccc1F,4.18%
9,Cc1nn(Cc2ccccc2)c(C)c1C(=O)N1CCN(CC(=O)Nc2ccccc2Cl)CC1,-3.56%
10,CC[C@]1(C(=O)OC)[C@H]2C(=O)N(Cc3ccccc3)C(=O)[C@H]2[C@H]2CN=C(SCc3ccc(C#N)cc3)N21,-7.96%
11,COCCNC(=O)CN(Cc1ccco1)C(=O)CCC(=O)Nc1nccs1,-3.92%
12,O=c1/c(=C/c2ccc(CNS(=O)(=O)c3ccccc3)o2)sc2n1CCN=2,-4.15%
13,CCCN(C(=O)c1nc2nccc(C)n2n1)c1c(N)n(Cc2ccccc2)c(=O)[nH]c1=O,0.906%
14,CC(=O)Nc1cccc(/C(C)=N/NC(=O)c2c(-c3ccccc3Cl)noc2C)c1,-2.25%
15,CC1CCN(C(=O)c2cc3nc(C4CC4)cc(C(F)(F)F)n3n2)CC1,-2.25%
16,CC1CCCCC1NC(=O)c1cc(=O)[nH]c2ccccc12 (stereo not drawn),-0.133%
17,O=S(=O)(Nc1ccc2nc(-c3ccco3)[nH]c2c1)c1ccccc1,-2.01%
18,O=C(COC(=O)c1cccc(Cl)c1)NC(=O)NCc1ccccc1,-1.95%
19,CCOC(=O)c1ccccc1N1C(=O)C2Sc3[nH]c(=O)sc3C(/C=C/c3ccccc3)C2C1=O (stereo not drawn),0.286%
20,C=CC(=O)OCCOCCOCCOCCOC(=O)C=C,-2.6%
21,Cc1nn(C)c(Cl)c1CN1CCC(n2nccc2NC(=O)C2CCCC2)CC1,1.24%
22,CC(C)CNC(=O)C(=O)NCC(c1ccc2c(c1)OCO2)N1CCOCC1 (stereo not drawn),-1.64%

row,Structure (SMILES),inhibition
1,CCn1cc(/C=C(\NC(=O)c2ccc(C)cc2)C(=O)NCCN2CCOCC2)c2ccccc21,1.23%
2,COCCNC(=O)Nc1ccc2nc(-c3ccco3)c(-c3ccco3)nc2c1,20.8% (active)
3,COc1cccc(N2C(=O)NC(=O)/C(=C\c3ccc([N+](=O)[O-])s3)C2=O)c1,16.4% (active)
4,CCC(CC)c1nnc(NC(=O)c2nn(C)c(=O)c3ccccc23)s1,-1.39%
5,Nc1cc(C(=O)N2CCN(c3ccccc3Cl)CC2)ccc1N1CC2CC(C1)c1cccc(=O)n1C2 (stereo not drawn),0.263%
6,N#CCN(C(=O)COC(=O)C1CC2CCCC(C1)C2=O)c1ccccc1 (stereo not drawn),0.44%
7,COc1ccc(SCc2noc(C(=O)NCC3CCCO3)c2C(=O)O)cc1 (stereo not drawn),0.0895%
8,CCCS(=O)(=O)Nc1c(C(=O)O)[nH]c2ccccc12,1.47%
9,COc1ccc(CCNC(=S)NC(=O)/C=C/c2ccc(C)cc2)cc1OC,-0.381%
10,CN(C(=O)C1CCN(c2ncnc3c2nc2n3CCCCC2)CC1)C1CCCCC1,-3.36%
11,COc1c(O)cc2oc(-c3ccc(O)c(O)c3)cc(=O)c2c1O,13.9% (active)
12,C=C1c2c(Cl)ccc(O)c2C(O)=C2C(=O)[C@]3(O)C(O)=C(C(N)=O)C(=O)[C@@H](N(C)C)[C@@H]3[C@@H](O)C12 (stereo partly drawn),11.1% (active)
13,CNS(=O)(=O)c1cnccc1N1CCN(c2cccc(C)c2)CC1,-0.922%
14,COc1ccccc1CCCNC(=O)C1CCC(=O)N(CCN2CCOCC2)C1 (stereo not drawn),-0.246%
15,O=C(Nc1cc(=O)[nH]c2ncnn12)c1ccccc1Cl,0.264%
16,O=C(CSc1nc2ccccc2o1)N1CCN(c2ccc(Cl)cc2)CC1,1.06%
17,CC1=CC2=NC(=O)CC(C)(C(=O)N(CC(=O)NC(C)(C)C)Cc3ccccc3)N2C=C1 (stereo not drawn),0.336%
18,CC(C)CC(N=C1NC(C)(C)Cc2ccccc21)C(=O)O (stereo not drawn),-3.18%
19,CCN(CC)C(=O)C1=C(C)N(Cc2ccc(F)cc2)C(=O)C(CC(=O)NC2CCCC2)C1 (stereo not drawn),-3.83%
20,CCC(=O)Nc1cccc(NC(=O)CSc2nnc(-c3ccc(NS(C)(=O)=O)cc3)n2C)c1,1.19%
21,COc1cccc(C2CC(c3cccs3)=NN2C(=O)CSC2=NCCS2)c1OC (stereo not drawn),-1.77%
22,Cc1ccc(NC(=O)CSCC(=O)NC2CCCCC2)cc1,1.13%

row,Structure (SMILES),inhibition
1,CN(CC#CCC(c1ccccc1)c1ccccc1)C(C)(C)C,-4.42%
2,O=S(=O)(c1ccc(SCc2ccc(Br)cc2)nc1)N1CCOCC1,-1.66%
3,COc1ccc(C(=O)NCC2CCCCC2)cc1S(=O)(=O)N1CCCC1,-0.215%
4,COc1c(C)cc(C(=O)C2CCCN(S(=O)(=O)c3c(C)noc3C)C2)cc1C (stereo not drawn),-0.846%
5,COc1ccc(C(=O)c2c(C)c(CCC#N)n3ccccc23)c(OC)c1,-2.38%
6,CSC1=NC2(C)CCCCC2C12C=CC(=O)C=C2 (stereo not drawn),-1.74%
7,Cn1c(=O)cc(SCC(=O)N2CCCC2)c2cc(Cl)ccc21,-4.85%
8,C/C(=N\Nc1cccc(C(=O)O)c1)c1ccc2c(c1)Nc1ccccc1S2,13.8% (active)
9,CC(=O)N1CCN(S(=O)(=O)c2ccc(C)c([N+](=O)[O-])c2)C1C(C)C (stereo not drawn),-3.8%
10,COc1cccc(/C=C2\SC(=N)N(c3ccc(F)cc3)C2=O)c1,-2.96%
11,c1ccc(CCN2CN=C(Nc3nc4ccccc4o3)NC2)cc1,-1.13%
12,N#C/C(=C/c1ccc(N2CCCCC2)o1)C(=O)NCCc1c[nH]c2ccccc12,-1.59%
13,COC(=O)C1=C(C)N(C(C)c2ccccc2)C(=O)/C1=C\c1ccco1 (stereo not drawn),-2.87%
14,CC1(C)CC(=O)C=C(NCc2ccncc2)C1,1.4%
15,COc1cccc(C(=O)N/N=C(\C)c2cccc(NC(=O)c3ccc(F)cc3)c2)c1OC,-4.93%
16,COc1ccc(C(CNC(=O)c2cccc(S(=O)(=O)Nc3ccccc3Cl)c2)N2CCOCC2)cc1 (stereo not drawn),0.098%
17,O=C(OCc1ccc([N+](=O)[O-])cc1)C1CC(=O)N(Cc2ccccc2Cl)C1 (stereo not drawn),-0.71%
18,CC(C(=O)N1CCOCC1)N1c2cccc3cccc(c23)S1(=O)=O (stereo not drawn),-1.36%
19,COc1ccc(NC(=O)CN(C)C(=O)c2cccc(S(=O)(=O)N3CCN(c4ccccc4)CC3)c2)cc1,-1.23%
20,Cc1ccc(C)c2c1cc(C)c1nnc(SCC(=O)Nc3cccc(C(=O)O)c3)n12,-2.19%
21,COc1cccc(OCC(O)CNC(=O)c2oc3c(C)c(C)ccc3c2C)c1 (stereo not drawn),-2.55%
22,COC(=O)c1cc(Oc2ccc(S(=O)(=O)N3CCOCC3)cc2[N+](=O)[O-])cc(C(=O)OC)c1,0.28%

row,Structure (SMILES),inhibition
1,Cc1sc2ncnc(SCC(=O)NC3CCS(=O)(=O)C3)c2c1C (stereo not drawn),-1.04%
2,Cc1cc(C)c(C#N)c(SCC(=O)N(CC(C)C)C2CCS(=O)(=O)C2)n1 (stereo not drawn),-3.78%
3,O=C(Cn1ccc([N+](=O)[O-])n1)NCc1cccs1,-2.06%
4,O=c1c(F)cn(C2CCCO2)c(=O)n1Cc1ccccc1Cl (stereo not drawn),-2.45%
5,O=C(OCC(=O)N1CCN(c2ccccc2)CC1)c1ccc([N+](=O)[O-])s1,0.124%
6,COc1ccc(Cl)cc1NC(=O)CN(C)C(=O)c1cn(-c2ccccc2)nc1-c1cccs1,-1.26%
7,CC(C)CC(=O)Nc1nnc(S(=O)(=O)N(C)c2ccc(Cl)cc2)s1,19.6% (active)
8,NNC(=O)COc1ccc(C2SCCS2)cc1,-1.11%
9,Cc1ccc(N2CCN(S(=O)(=O)c3ccc(F)cc3)CC2)c(C)c1,-3.77%
10,Cc1cc(OCCCC(=O)Nc2cc(S(=O)(=O)N3CCOCC3)ccc2N2CCOCC2)ccc1Cl,0.172%
11,CC(C)(O)C#Cc1ccc(CNC[C@H]2O[C@@H](n3cnc4c(=O)[nH]c(N)nc43)[C@H](O)[C@@H]2O)s1,-0.925%
12,CCc1nc2ccc(C(=O)NC3CCN(Cc4ccccc4)CC3)cn2c1N(CC)CCOC,-4.48%
13,COc1cc(OC)cc(C(=O)NC2CCN(C(=O)N3c4ccccc4Sc4ccccc43)CC2)c1,-5.05%
14,O=C1NC(=O)N(c2ccccc2)C(=O)/C1=C/c1ccc([N+](=O)[O-])s1,25.4% (active)
15,CCN(CC)C(CNC(=O)CSc1nnnn1-c1cccc(F)c1)c1ccco1 (stereo not drawn),-0.979%
16,C=CCn1c(SCc2cc(C(=O)OC)c(C)o2)nnc1-c1ccncc1,-3.43%
17,CC/C(=N\NC(=O)c1ccccc1Cl)c1ccc(Br)s1,-2.73%
18,COC(=O)c1ccc(CSc2nnc(NC(C)C)s2)cc1,-3.65%
19,COc1cc2c(C(=O)O)c(C)n(C)c2c2ccccc12,2.25%
20,C=CCN(CC=C)CCOc1ccccc1[N+](=O)[O-],0.271%
21,Cc1c(C(=O)CN2CCOCC2)[nH]c2ccccc12,-2.15%
22,C=CCSc1ccc(S(=O)(=O)N2CCN(C)CC2)cn1,-0.339%
